# Laboratory results from PubChem BioAssay AID588335 (The Scripps Research Institute Molecular Screening Center, 2011).
# Out of some 360,000 compounds screened, about 4,500 (1.2%) were called active. The sample holds actives, similar compounds and a random draw of the others, so the mix is not that of the screen. Rule as the data show it: active = inhibition above about 30%; inactive = the rest.
# Test: inhibition of GDH and TPI enzymes – biochemical, absorbance, full deck, artefact control for M. tuberculosis FBA inhibitor project, primary screen (AID 588335);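 also: 0% = DMSO wells and 100% = wells lacking the enzyme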
# Conditions: GDH-TPI coupled enzyme counterscreen, NADH absorbance; at 4.8 µM; active compounds read high
row,Compound,inhibition
1,COc1ccccc1NC(=O)CSc1nc2sc3c(c2c(=O)n1-c1ccccc1)CCN(C)C3,33.1% (active)
2,O=C(COc1cc(Cl)c(Cl)cc1Cl)NCCc1ccccn1,3.15% (inactive)
3,CC(OC(=O)Cc1ccc(F)cc1)C(=O)N1CCc2ccccc21 (configuration not stated),3.45% (inactive)
4,CC(C)(C)n1nnnc1C(c1ccccc1F)N1CCN(C(=O)c2ccco2)CC1 (configuration not stated),-4.67% (inactive)
5,COc1ccc(Br)cc1CN(C)CC(=O)Nc1cc(Cl)cc(Cl)c1,-4.49% (inactive)
6,Cc1c(N=Nc2ccc(N(C)C)cc2)c(=O)n(-c2ccccc2)n1C,7.74% (inactive)
7,CCC1CCCCN1S(=O)(=O)Cc1ccccc1Cl (configuration not stated),0.61% (inactive)
8,Cc1ccc(CNC(=O)CC(NC(=O)c2ccccc2)c2ccccc2)cc1 (configuration not stated),-12.7% (inactive)
9,CN1CCN(C(=O)CCc2ncc(C(F)(F)F)cc2Cl)CC1,-4.79% (inactive)
10,[O-][N+]12CCCCC1CCCC2CO (configuration not stated),-10.3% (inactive)
11,Cc1cc(C(=O)N/N=C/c2ccc(O)c([N+](=O)[O-])c2)c(C)n1-c1ccc(F)cc1,51.7% (active)
12,CC(=NNC(=O)c1ccncc1)c1ccc(Cl)c(Cl)c1,0.88% (inactive)
13,O=C(N/N=C/C=C/c1ccco1)c1cccs1,46.5% (active)
14,CCOc1ccc2ccccc2c1/C=N/NC(=O)c1c(C)cc(C)[nH]c1=O,11.8% (inactive)
15,CCCC(=O)N1CCC(CCC(=O)NC2CC2)CC1,-6.29% (inactive)
16,CC1Cc2ccccc2N1C(=O)c1cc2sccc2n1Cc1ccccc1 (configuration not stated),-0.44% (inactive)
17,Cc1c(NS(=O)(=O)c2cccc(C(=O)Nc3ccc(SC(F)F)cc3)c2)c(=O)n(-c2ccccc2)n1C,0.43% (inactive)
18,COCCCn1c(SCc2cccc(OC)c2)nc2cc(OC)c(OC)cc2c1=N,-0.63% (inactive)
19,CCOc1cc2c(Cl)ncnc2c(OCC)c1OCC,2.46% (inactive)
20,Cc1cccc(C(C)C)c1NC(=O)COC(=O)C1CC(=O)N(Cc2ccccc2)C1 (configuration not stated),-2.1% (inactive)
21,CCN(CC)CCn1c(N)c(S(=O)(=O)c2ccccc2)c2nc3ccccc3nc21,31% (active)
22,O=C(O)C1CCCN1S(=O)(=O)c1ccc2c(c1)CCC2 (configuration not stated),-0.82% (inactive)
23,CC(CO)(CO)NC(=O)c1ccc(=O)[nH]n1,8.64% (inactive)
24,O=C1N/C(=N\N=C\c2ccco2)SC1Cc1ccc(F)cc1 (configuration not stated),34.3% (active)
25,COc1ccc(C(=O)CN2C(=O)NC(C)(c3ccc(C)cc3)C2=O)cc1OC (configuration not stated),-0.32% (inactive)
26,Cc1ccc(C(=O)CN2C(=O)NC3(CCc4ccccc43)C2=O)c(C)c1 (configuration not stated),-0.34% (inactive)
27,O=C1CSC(=S)N1/N=C/c1ccc(O)c([N+](=O)[O-])c1,1.6% (inactive)
